This passage reports Potency and outcome results from PubChem BioAssay (NCATS).

Inconclusive results are not listed. Calls of active or inactive are those of the source. Unless noted, calls follow the shape of the dose curve; as a rule, active = well fitted curve in the direction sought with a large enough effect; inconclusive = small, poorly fitted or top-dose-only effect, or another doubt; inactive = no such curve, though single readings can be large; an effect the other way counts as inactive or inconclusive.

A short description of assay [1]: qHTS for ATAD5 Agonist screened against the NCATS CANVASS Library (AID 1347367). Summed up: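 Genotoxicity was scored as increased ATAD5-luciferase luminescence in HEK293T after 16hr of exposure, with cell viability measured by fluorescence beforehand in the same well.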
Assay [2] can be described thus: G06 Cancer Cell Toxicity qHTS against the NCATS CANVASS Library (AID 1347368). Summed up:
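Dog G06 glioma line, 500 cells/well; cpds pin-transferred, 11-pt; 72 hr, 37C/5% CO2; CellTiterGlo luminescence (ATP) endpoint.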

Assay [3] is described as follows: MCF7 Cancer Cell Toxicity qHTS against the NCATS CANVASS Library (AID 1347369). Summed up:
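This 72 hr qHTS scored MCF7 viability by CellTiterGlo luminescence, with 500 cells/well; bortezomib titration ran as control.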

A short description of assay [4]: qHTS for ATAD5 Antagonist screened against the NCATS CANVASS Library (AID 1347370). Summed up: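 HEK293T cells with stably integrated ATAD5-luciferase reporter, 2000/well, 5 h attachment; compounds plus 10 µM 5-fluorouridine, 16 h at 37 °C. Luciferase luminescence read, with CellTiter-Fluor viability read first.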
Assay [5] deals with Nuclear receptor subfamily 1 group I member 3 (Homo sapiens) (UniProt Q14994). Briefly: qHTS for Constitutive Androstane Receptor (CAR) Antagonist screened against the NCATS CANVASS Library (AID 1347372). Summed up:
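HepG2 cells stably carrying hCAR and CYP2B6-2.2kb luciferase reporter, 2500 cells/well, compound with 50 nM CITCO agonist for 24hr at 37C. ONE-Glo luminescence measured CAR activity; CellTiter-Fluor read viability.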

Assay [6] shares this target. Briefly: qHTS for Constitutive Androstane Receptor (CAR) Agonist screened against the NCATS CANVASS Library (AID 1347373). Summed up: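 HepG2-hCAR-CYP2B6 cells, 2500/well, attached 4hr; cpd + PK11195 1.5uM final; 24hr 37C 5% CO2. CellTiter-Fluor viability read, then ONE-Glo luminescence for CAR activation.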
Assay [7] is described as follows: qHTS for Hypoxia signaling pathway (HIF-1) antagonists against the NCATS CANVASS Library (AID 1347374). Summed up:
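HRE-bla ME-180 cells in medium with 0.5% dialyzed FBS received compounds (11-point series) plus CoCl2 (60 uM addition stock) for 17 hrs at 37C. Beta-lactamase activity read with CCF4 (405 nm ex, 460/530 nm em); CellTiter-Glo viability measured in same wells.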

Assay [8] in a line: qHTS for Hypoxia signaling pathway (HIF-1) agonists against the NCATS CANVASS Library (AID 1347375). Summed up: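 ME-180 HRE-bla reporter cells; 2,000/well, 0.5% dialyzed FBS; cpd added after 5 h, 17 h 37C/5% CO2; CCF4-AM 2 h RT; FRET 460/530 nm; CellTiter-Glo viability same wells, 30 min.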
The nature of assay [9]: 10-beta competent E. coli microbial cell viability qHTS against the NCATS CANVASS Library (AID 1347376). Summed up: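 E. coli 10-beta, 0.2 OD; cpds 11-pt; o/n 37C, 5% CO2; BacTiter-Glo 20 min RT; luminescence (ATP) = viable cells. Daunomycin ctrl.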
A short description of assay [10]: DH5-alpha competent E. coli microbial cell viability qHTS against the NCATS CANVASS Library (AID 1347377). The settings on record: outcome: at 46.1 µM (top of the series). Summed up:
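qHTS, 11-pt; E. coli DH5-alpha, 0.2 OD; o/n 37C/5% CO2; BacTiter-Glo, 20 min RT; luminescence.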

Assay [11] is described as follows: qHTS for Inflammasome Signaling Inhibitors: IL-1-beta AlphaLISA screen against the NCATS CANVASS Library (AID 1347379). Summed up: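 THP-1 cells pretreated 1 hr with compound (up to 57.5 uM final), then stimulated with LPS (250 ng/mL final) and ATP (1.25 mM final). Secreted IL-1B measured by AlphaLISA after 16 hr; glyburide as positive control.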
The nature of assay [12]: qHTS for Antimalaria activity screened against the NCATS CANVASS Library (AID 1347380). Summed up:
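Dd2 strain, infected erythrocytes 2.5% Hct final / 0.3% parasitemia. 11-pt qHTS titration, 72 h, 37C, 5% O2, 5% CO2. Lysis buffer + SYBR Green, 18 h, fluorescence 485/535 nm.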

A short description of assay [13]: Inflammasome Signaling qHTS Counterscreen: IL-1-beta AlphaLISA counterscreen against the NCATS CANVASS Library (AID 1347381). Summed up: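 Cell-free interference check: compounds added to medium spiked with 4 pg purified IL-1β. Anti-IL-1β acceptor beads (6 ug/mL) with 0.6 nM biotinylated antibody added for 1 h at RT, then streptavidin donor beads (24 ug/mL) for 30 min in the dark. AlphaLISA read at 680/615 nm.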

Assay [14] is described as follows: qHTS for Activators of p53 Stress Response Pathway screened against the NCATS CANVASS Library (AID 1347388). Summed up:
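p53RE-bla HCT-116 cells (4000/well) were pre-incubated for 5 h, then treated with compound (11 points) for 16 h at 37C. After 2 h with CCF4, the 460/530 nm ratio gave reporter activation; CellTiter-Glo measured viability.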

Assay [15] can be described thus: qHTS assay for small molecule disruptors of mitochondrial membrane potential screened against the NCATS CANVASS Library (AID 1347389). Summed up:
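HepG2, 2,000 cells/well, attached overnight; compound 1 hr, 37C, 5% CO2; Mito-MPS dye 30 min, 37C; fluorescence 535 nm (monomer) and 590 nm (aggregate); decreased 590/535 ratio = depolarization.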

The nature of assay [16]: Secretion counterscreen for inhibitors of the SERCaMP assay screened against the NCATS CANVASS Library (AID 1347390). Summed up: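 Natural products are titrated in an 11-point series up to 77 uM onto SH-SY5Y-GLuc STOP cells for 20 h. Secreted reporter activity is measured as coelenterazine-driven luminescence, with Brefeldin A on each plate.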
Assay [17] in a line: qHTS for activators of dead-cell proteases activity screened against the NCATS CANVASS Library (AID 1347392). Summed up:
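HepG2 cells, 2000/well, attached 18 h at 37C, then exposed to compounds (11-point qHTS) for 5 h. Dead-cell protease release read as luminescence from cell-impermeant AAF-aminoluciferin substrate after 15 min at room temperature.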

The nature of assay [18]: qHTS for inhibitors of Wild type Zika virus screened against the NCATS CANVASS Library (AID 1347396). Summed up: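 Vero 766 (African green monkey) cells, 1000 per well, attached overnight, then compounds were added in an 11-point series before wild-type Zika virus infection. After 72 h at 37C, cell viability was read as CellTiter Glo luminescence.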
The nature of assay [19]: Viability qHTS for inhibitors of the SERCaMP assay screened against the NCATS CANVASS Library (AID 1347400). Summed up: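 SH-SY5Y SERCaMP MJH297 cells, 1000/well; 4 h settle, 37C/5% CO2; pin-transferred cpds; 48 h; CellTiter-Glo lum. Pos ctrl bortezomib 0.0001 - 4.6 uM.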
Assay [20] in a line: Redox Reaction Profiling qHTS: Assay Interference Panel against the NCATS CANVASS Library (AID 1347401). Summed up:
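Compounds in 11-point series incubated with 5 uM resazurin and 200 uM DTT in 50 mM HEPES pH 7.3, 50 mM NaCl. Resorufin fluorescence (Ex 525/Em 598) read before and after 15 min in the dark.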

Assay [21] in a line: qHTS for inhibitors of Rabies Virus screened against the NCATS CANVASS Library (AID 1347402; calls by dose curve).
A short description of assay [22]: Primary qHTS for small molecule stabilizers of the endoplasmic reticulum resident proteome: Secreted ER Calcium Modulated Protein (SERCaMP) assay (AID 1508630). Summed up:
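GLuc-SERCaMP-expressing SH-SY5Y cells, pretreated 16 h with compound, are challenged with thapsigargin to empty ER calcium stores; after 4 h, coelenterazine is added directly to the medium and luminescence is imaged.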

Assay [23] in a line: Primary qHTS for inhibitors of nuclear receptor binding SET domain protein 2 (NSD2) in an isogenic RCH-ACV NSD2 p.E1099K mutant (9B) (AID 1645876).
A short description of assay [24]: Primary qHTS for inhibitors of nuclear receptor binding SET domain protein 2 (NSD2) in an RCH-ACV wild type WT cells (2C) (AID 1645877).

Sequence of Nuclear receptor subfamily 1 group I member 3 (Homo sapiens) (Q14994 whole entry, looked up): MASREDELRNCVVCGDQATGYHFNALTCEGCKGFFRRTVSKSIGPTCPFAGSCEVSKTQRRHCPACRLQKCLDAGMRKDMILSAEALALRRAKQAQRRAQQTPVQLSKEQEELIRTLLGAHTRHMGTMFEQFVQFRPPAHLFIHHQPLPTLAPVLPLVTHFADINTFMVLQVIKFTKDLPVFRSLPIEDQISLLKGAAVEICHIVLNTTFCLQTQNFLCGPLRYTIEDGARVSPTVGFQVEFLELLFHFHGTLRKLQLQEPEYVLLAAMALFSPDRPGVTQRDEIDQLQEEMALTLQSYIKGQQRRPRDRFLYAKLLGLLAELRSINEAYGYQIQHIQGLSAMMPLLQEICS

With `COc1ccc2c(c1)[nH]c1c(C)nccc12`, the Potency entry in [1], in [5], in assay [8], in assay [15], in assay [17] and in assay [18] was “inactive” each time. Besides, the Potency entry in assay [20] and in assay [22] was “inactive” throughout. Also, the Potency in assay [2] was 24.1 µM (active); in assay [3], 34 µM (active); in assay [4], 2.41 µM (active); in assay [7], 17.2 µM (active); in assay [11], 31.4 µM (active); in assay [12], 0.0054 µM (active). The Potency is 21.5 µM (active) in [14]; 62.7 µM (active) in [16]; 27.8 µM (active) in assay [19]; 16.4 µM (active) in assay [23]; 8.2 µM (active) in [24]. Further, the call in [6], in [9], in assay [10], in assay [13] and in assay [21] was inactive.
